# Data from ChEMBL document CHEMBL3988442, “University of Dundee, Small-Polar-MMV Screening Library” (2021).
# Assays:
# [1] = biological target: T1, Aspartate--tRNA(Asp/Asn) ligase (Mycobacterium tuberculosis (strain ATCC 25618 / H37Rv)) (UniProt P9WFW3); experiment: Assay for Asp RNA synthetase-1 from Mycobacterium tuberculosis; assay type: functional; design: scale not given: direction of the effect not stated beside the values; conditions: 30 µM; further: in the data most compounds retested in dose-response had high values
# T1 sequence (whole entry): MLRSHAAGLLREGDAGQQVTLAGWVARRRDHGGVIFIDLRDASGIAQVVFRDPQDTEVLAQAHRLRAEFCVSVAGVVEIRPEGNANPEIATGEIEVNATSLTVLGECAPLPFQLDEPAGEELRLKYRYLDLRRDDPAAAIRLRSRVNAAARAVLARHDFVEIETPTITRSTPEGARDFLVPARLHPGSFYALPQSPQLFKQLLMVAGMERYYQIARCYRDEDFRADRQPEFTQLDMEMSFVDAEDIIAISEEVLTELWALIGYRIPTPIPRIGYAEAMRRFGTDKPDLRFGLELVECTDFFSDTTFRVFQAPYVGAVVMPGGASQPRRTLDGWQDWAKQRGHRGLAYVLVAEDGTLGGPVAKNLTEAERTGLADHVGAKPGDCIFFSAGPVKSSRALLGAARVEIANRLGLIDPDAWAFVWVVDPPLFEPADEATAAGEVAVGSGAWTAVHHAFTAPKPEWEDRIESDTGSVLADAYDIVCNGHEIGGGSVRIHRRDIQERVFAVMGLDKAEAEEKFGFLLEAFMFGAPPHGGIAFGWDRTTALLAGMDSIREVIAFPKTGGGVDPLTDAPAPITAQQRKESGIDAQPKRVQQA
# [2] = biological target: Shiga toxin 2 (Escherichia coli O157:H7) (UniProt P09385+P09386); experiment: E. coli 0.157:H7 Shiga Toxin SOP - stx2 screening assay; assay type: functional; design: scale not given: direction of the effect not stated beside the values; conditions: 30 µM
Compound,Percent Effect [1],Percent Effect [2]
Cn1cc(CN2CCc3onc(COc4cccnc4)c3C2)cn1,-6.13%,-65.9%
CCCNC(=O)NCc1cccnc1OC,-6.48%,-26.6%
Cn1cc(-c2cnc(N3CCOCC3)nc2)cc1C(=O)O,-4.12%,9.97%
CNC(=O)c1nc2c(s1)CCN(C(=O)Cc1ccc(OC)cc1)CC2,0.107%,-7.44%
COCCOc1cccc(C(=O)N2CCCC(n3ccnc3C)C2)c1 (stereo unspecified),-2.52%,-16%
O=C(NC[C@H]1OC[C@@H]2CCN(C(=O)c3ccco3)C[C@@H]21)C1CC1,3.37%,-7.69%
CNc1cncc(C2CCCN2Cc2c[nH]cn2)n1 (stereo unspecified),7.49%,7.95%
CC(NC(=O)NCc1cccnc1N1CCCCC1)c1nccs1 (stereo unspecified),-6.16%,-7.44%
CNS(=O)(=O)c1cccc(C(C)NCc2nccn2C(C)C)c1 (stereo unspecified),-2.07%,-29.6%
CC(=O)N1N=C(c2ccccc2)OC1C(=O)NCCC1=CCCCC1 (stereo unspecified),0.28%,22.5%
CCc1nc(CN2CCCC(NCc3cc(C)no3)C2)no1 (stereo unspecified),3.46%,9.82%
O=C(c1ccc(F)c(F)c1)N1CCCC(Nc2ccc(F)cc2)C1 (stereo unspecified),0.212%,11.2%
COc1c(C2CCCN2C(=O)c2csc(C(C)C)n2)c(C)nn1C (stereo unspecified),5.31%,4.42%
Cc1cc2c(cc1C)C(NCc1nnc3n1CCCCC3)CCCO2 (stereo unspecified),0.212%,-2.95%
Cc1cccc(-n2cc(C(=O)N3CCCC(n4ccnc4)C3)nn2)c1 (stereo unspecified),1.58%,7.71%
CCc1nc2n(n1)CC(NCC(=O)Nc1nccs1)CC2 (stereo unspecified),-2.71%,2.48%
O=C(N[C@@H]1CN(Cc2ccsc2)[C@@H]2CCCO[C@@H]21)C1CC1,-0.611%,-18.9%
COc1ccc(-c2cc(C3CCCCCN3S(=O)(=O)N(C)C)on2)cc1 (stereo unspecified),-5.4%,-17.1%
